From PubChem BioAssay (NCATS)
Results filed as inconclusive are left out. The source made the active and inactive calls. Calls follow the shape of the dose curve; as a rule, active = well fitted inhibition curve with a large enough effect; inconclusive = small, poorly fitted or top-dose-only effect; inactive = flat fitted curve, though single readings scatter.

Molecular target: Glutathione peroxidase 1 (Homo sapiens) (UniProt P07203)
Assay: Primary qHTS Assay for Inhibitors of Recombinant Selenoprotein Glutathione Peroxidase 1 (GPX1) (AID 1845191)
Settings: recombinant GPX1, GR-coupled NADPH fluorescence, 15 min; series mostly up to 27.7 µM; activity, negative = inhibition: at the top concentration
How it was run: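 NADPH consumption tracked by fluorescence at 340/450 nm between t=0 and t=15 min, room temperature. Final mix: 10 nM GPX1, 100 nM glutathione reductase, 1 mM GSH, 0.5 mM NADPH, 0.5 mM cumene hydroperoxide, 0.01% BSA; 30 min compound–enzyme preincubation.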
% is scaled to controls: 0 for no effect and ±100 for the full control effect.
Also: nearly all actives have a fitted effect of over 65% in size.

Chain of Glutathione peroxidase 1 (Homo sapiens) (P07203 whole entry, looked up): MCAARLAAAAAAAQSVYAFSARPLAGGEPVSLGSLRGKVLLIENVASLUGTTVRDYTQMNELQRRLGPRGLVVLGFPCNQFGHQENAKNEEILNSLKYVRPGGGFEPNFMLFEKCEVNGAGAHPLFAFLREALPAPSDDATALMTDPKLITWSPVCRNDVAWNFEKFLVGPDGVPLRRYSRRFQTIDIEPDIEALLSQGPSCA

Structure (SMILES)	outcome	activity, negative = inhibition	Potency
CC(C)(O)C(O)C(=O)OCc1ccc(O[C@@H]2O[C@H](CO)[C@@H](O)[C@H](O)[C@H]2O)cc1 (some centres not stated)	inactive		
C/C=C(/C)C(=O)O[C@@H]1C[C@@H](OC(=O)/C(C)=C\C)[C@@]2(C)C3C(=O)C=C(C)C2C3C1(C)C	inactive		
C=C(C)[C@@H]1CC[C@]2(C)CC[C@]3(C)C(CCC4[C@@]5(C)CC[C@H](O)C(C)(C)C5CC[C@]43C)C12 (some centres not stated)	inactive		
CC(=O)O[C@@H]1C(=O)C(C)=C(CCC(C)CC(=O)O)[C@@]2(C)CCCC(C)(C)C12 (some centres not stated)		-18.1% (inactive)	
C/C=C/C=C/C(=O)OC1CC/C=C/C(O)C(O)C(CCC)OC1=O (configuration not stated)		-13% (inactive)	
C=C1C(O)CC2C(C(=O)O)=COC(OC3OC(CO)C(O)C(O)C3OC(=O)/C=C\c3ccc(O)cc3)C12 (configuration not stated)		-6.89% (inactive)	
CC(C)c1c(NC(=O)Nc2ccc(Cl)cc2)c(=O)n(-c2ccccc2)n1C		-7.69% [at 48.8 µM] (inactive)	
CC(C)(C)NS(=O)(=O)c1ccc(-c2ccc3[nH]nc(N)c3c2)cc1	inactive [at 48.8 µM]		
COc1cc2c(cc1O)C(c1ccc(O)cc1)C(C)C(C)C2 (configuration not stated)		-32.1% [at 48.8 µM] (inactive)	
CCNC(=O)OC1CCN(c2nncc3cc(OC)c(OC)cc23)CC1		-2.64% [at 48.8 µM] (inactive)	
CC(=O)OC1CC2(C)C(CCC(C)C23Cc2c(O)cc4c(c2O3)CNC4=O)C(C)(C)C1O (configuration not stated)		-26.2% (inactive)	
CC1=C(CCC(C)O[C@@H]2O[C@H](CO)[C@@H](O)[C@H](O)[C@H]2O)C(C)(C)CC(O)C1 (some centres not stated)		-13.9% (inactive)	
C=C1C(OC(C)=O)C(=O)C2C(C)(C)C(O)CCC2(C)C1CC(OC(C)=O)/C(C)=C/COC(C)=O (configuration not stated)		-8.73% (inactive)	
C=C1[C@H]2CCC3[C@]4(C)CCC[C@@](C)(C(=O)O)C4CC[C@]3(C2)[C@H]1OC(C)=O (some centres not stated)		-7.34% (inactive)	
N#Cc1cc(-c2n[nH]c(-c3ccncc3)n2)ccn1			inactive
COC1CC(O[C@H]2CC[C@@]3(C)C(=CC[C@]4(O)C3[C@H](O)[C@@H](O)[C@]3(C)[C@@H]([C@H](C)O)CC[C@@]34O)C2)OC(C)C1OC1CC(OC)C(OC2CC(OC)C(OC3OC(C)C(OC4OC(CO)C(O)C(O)C4O)C(OC)C3O)C(C)O2)C(C)O1 (some centres not stated)		-11.6% [at 15.3 µM] (inactive)	
CC1=C2CC(C)(C)CC2C(O)C2=C(C1)C(=O)OC2O (configuration not stated)	inactive [at 48.8 µM]		
C[C@@H]1[C@H]2[C@H](O[C@@H]3O[C@H](CO)[C@@H](O)[C@H](O)[C@H]3O)OC=C(C(=O)O)[C@H]2C[C@@H]1OC(=O)/C=C/c1ccc(O)cc1		-11.7% (inactive)	

Molecular target: Phospholipid hydroperoxide glutathione peroxidase GPX4 (Homo sapiens) (UniProt P36969)
Sequence (P36969 whole entry, looked up): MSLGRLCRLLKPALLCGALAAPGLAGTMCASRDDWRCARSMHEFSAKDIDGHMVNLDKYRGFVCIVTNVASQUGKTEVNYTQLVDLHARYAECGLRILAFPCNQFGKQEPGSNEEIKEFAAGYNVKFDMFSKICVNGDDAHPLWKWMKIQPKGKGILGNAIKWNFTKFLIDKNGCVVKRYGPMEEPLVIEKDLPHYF
Assay: Primary qHTS Assay for Inhibitors of Recombinant Selenoprotein Glutathione Peroxidase 4 (GPX4) (AID 1845192)
Settings: recombinant GPX4, GR-coupled NADPH fluorescence, 15 min; series mostly up to 27.8 µM; activity change, negative = inhibition: at the top concentration
How it was run: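 NADPH consumption followed by fluorescence at 340/450 nm, t=0 and after 15 min at room temperature. Reaction started with cumene hydroperoxide (0.5 mM final) after 30 min compound–GPX4 preincubation; final 200 nM GPX4, 100 nM GR, 1 mM GSH, 0.5 mM NADPH.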

Structure (SMILES)	activity change, negative = inhibition	outcome	Potency
O=C(/C=C/c1ccc(O)cc1)OCC1OC(O)C(OC2OC(CO)C(O)C(O)C2O)C(O)C1O (configuration not stated)	-0.594% (inactive)		
Cc1onc(-c2c(Cl)cccc2Cl)c1CC(=O)NCc1ccc(OCC(F)(F)F)nc1	-8.21% [at 50 µM] (inactive)		
CC1(C)CC[C@]2(C(=O)O[C@@H]3O[C@H](CO)[C@@H](O)[C@H](O)[C@H]3O)CC[C@]3(C)C(=CCC4[C@@]5(C)C[C@H](O)[C@H](O[C@@H]6O[C@H](C(=O)O)[C@@H](O)[C@H](O)[C@H]6O)[C@@](C)(CO)C5CC[C@]43C)C2C1 (some centres not stated)	-2.87% [at 9.73 µM] (inactive)		
CC(=O)O[C@@H]1[C@H](O[C@@H]2O[C@H](CO)[C@@H](O)[C@H](O)[C@H]2O)[C@@H](O[C@@H]2O[C@@H](C)[C@H](O)[C@@H](O[C@@H]3O[C@H](CO)[C@@H](O)[C@H](O)[C@H]3O)[C@H]2O)[C@H](OC(=O)[C@]23CCC(C)(C)C[C@H]2C2=CCC4[C@@]5(C)C[C@H](O)[C@H](O[C@@H]6O[C@H](C(=O)O)[C@@H](O)[C@H](O)[C@H]6O)[C@@](C)(C(=O)O)C5CC[C@@]4(C)[C@]2(C)CC3)O[C@@H]1C (some centres not stated)		inactive [at 9.73 µM]	
COc1ccc(CCC(=O)c2c(O)cc(O[C@@H]3O[C@H](CO)[C@@H](O)[C@H](O)[C@H]3O[C@@H]3O[C@@H](C)[C@H](O)[C@@H](O)[C@H]3O)cc2O)cc1O	-16.1% [at 50 µM] (inactive)		
O=C(/C=C/c1ccc(O)c(O)c1)O[C@H]1[C@H](OC2CCCCC2O)O[C@H](CO)[C@@H](O)[C@@H]1O (some centres not stated)	-1.02% (inactive)		
CC(C)=CCC[C@](C)(O[C@@H]1O[C@H](CO)[C@@H](O)[C@H](O)[C@H]1O)[C@H]1CC[C@]2(C)[C@@H]1[C@H](O)CC1[C@@]3(C)CC[C@H](O)C(C)(C)C3[C@@H](O[C@@H]3O[C@H](CO)[C@@H](O)[C@H](O)[C@H]3O[C@@H]3O[C@@H](C)[C@H](O)[C@@H](O)[C@H]3O)C[C@]12C (some centres not stated)	-0.476% [at 15.3 µM] (inactive)		
C/C(=C\CC[C@H](CO)[C@@H]1CC[C@]2(C)C3=C(CC[C@@]12C)[C@@]1(C)CCC(=O)C(C)(C)C1CC3)C(=O)O (some centres not stated)	-4.02% (inactive)		
C/C=C(\C)C(=O)OC[C@H]1O[C@@H](O[C@H]2[C@@H](O[C@H]3O[C@H](CO)[C@@H](O)[C@H](O)[C@H]3O[C@@H]3O[C@H](CO)[C@@H](O)[C@H](O)[C@H]3O)O[C@H](COC(=O)/C(C)=C/C)[C@@H](O)[C@@H]2O)[C@H](O)[C@@H](O)[C@@H]1O	4.33% [at 15.3 µM] (inactive)		
C=C1CC[C@@]2(OC1)O[C@H]1CC3C4CC=C5C[C@@H](O[C@@H]6O[C@@H](C)[C@H](O)[C@@H](O)[C@H]6O)C[C@@H](O[C@@H]6O[C@H](C)[C@H](O)[C@H](O)[C@H]6O[C@@H]6O[C@@H](C)[C@H](O)[C@@H](O)[C@H]6O)[C@]5(C)C4CC[C@]3(C)[C@H]1[C@@H]2C (some centres not stated)	-8.34% [at 15.3 µM] (inactive)		
C=C1CC[C@@]2(OC1)O[C@H]1CC3[C@@H]4CC=C5C[C@@H](O)C[C@@H](O[C@@H]6OC[C@H](O)[C@H](O)[C@H]6O[C@@H]6O[C@@H](C)[C@H](O)[C@@H](O)[C@H]6O)[C@]5(C)C4CC[C@]3(C)[C@H]1[C@@H]2C (some centres not stated)	-7.43% [at 15.3 µM] (inactive)		
COC(=O)C[C@@H]1C(C(=O)O)=CO[C@@H](O[C@@H]2O[C@H](CO)[C@@H](O)[C@H](O)[C@H]2O)/C1=C\COC(=O)/C=C/c1ccc(O)c(OC)c1	4.11% [at 15.3 µM] (inactive)		
CC1CCC2(C)CCC3(C)C(=CCC4C5(C)CCC(O)C(C)(C(=O)O)C5CCC43C)C2C1C (configuration not stated)	-8.5% (inactive)		
COc1c2c(c(C)c3c1C(=O)OC3)OC1(C)CC(O)C34OC(O)(CCC3(C)C1C2)OC4(C)C (configuration not stated)	-6.47% (inactive)		
C/C(=C\CCC(C)CCO)C(=O)OC[C@H]1O[C@@H](O[C@@H]2OC=C(C(=O)O)[C@H]3CC[C@](C)(O)[C@@H]23)C(O)[C@@H](O)C1O (some centres not stated)	-7.44% (inactive)		
CCN(CCN(C)C)C(=O)CNCc1cc(C(N)=O)ccn1		inactive [at 50 µM]	
C=C(COC(=O)CC(C)C)C1Cc2cc(C(C)=O)ccc2O1 (configuration not stated)	-3.76% [at 50 µM] (inactive)		
CNc1nc(Cc2ccccc2)nc2c1CCNC[C@@H]2C	-10.2% [at 50 µM] (inactive)		
CCC(C)/C=C(C)/C=C/C(=O)C1CCC(O)C(C)(O)C1=O (configuration not stated)	-0.55% [at 50 µM] (inactive)		
C=C(COC(=O)C(C)C)C1Oc2cc(C(C)=O)ccc2C1OC(=O)C(C)C (configuration not stated)	3.27% (inactive)		

Structure (SMILES)	activity change, negative = inhibition	outcome	Potency
CC1(C)CC[C@]2(C(=O)O[C@@H]3O[C@H](CO)[C@@H](O)[C@H](O)[C@H]3O)[C@H](O)C[C@]3(C)C(=CCC4[C@@]5(C)CC[C@H](O[C@@H]6OC[C@@H](O)[C@H](O)[C@H]6O)[C@@](C)(C(=O)O)C5CC[C@]43C)[C@@H]2C1 (some centres not stated)	2.55% [at 15.3 µM] (inactive)		
CC(C)(O)C(O)C(=O)OCc1ccc(O[C@@H]2O[C@H](CO)[C@@H](O)[C@H](O)[C@H]2O)cc1 (some centres not stated)	2.54% (inactive)		
C/C=C(/C)C(=O)O[C@@H]1C[C@@H](OC(=O)/C(C)=C\C)[C@@]2(C)C3C(=O)C=C(C)C2C3C1(C)C	-7.68% (inactive)		
C=C(C)[C@@H]1CC[C@]2(C)CC[C@]3(C)C(CCC4[C@@]5(C)CC[C@H](O)C(C)(C)C5CC[C@]43C)C12 (some centres not stated)	-0.0424% (inactive)		
CC(=O)O[C@@H]1C(=O)C(C)=C(CCC(C)CC(=O)O)[C@@]2(C)CCCC(C)(C)C12 (some centres not stated)	-4.94% (inactive)		
C/C=C/C=C/C(=O)OC1CC/C=C/C(O)C(O)C(CCC)OC1=O (configuration not stated)	-18.4% (inactive)		
C=C1C(O)CC2C(C(=O)O)=COC(OC3OC(CO)C(O)C(O)C3OC(=O)/C=C\c3ccc(O)cc3)C12 (configuration not stated)	0.287% (inactive)		
CC(C)c1c(NC(=O)Nc2ccc(Cl)cc2)c(=O)n(-c2ccccc2)n1C	1.34% [at 50 µM] (inactive)		
CC(C)(C)NS(=O)(=O)c1ccc(-c2ccc3[nH]nc(N)c3c2)cc1	-15.2% [at 50 µM] (inactive)		
COc1cc2c(cc1O)C(c1ccc(O)cc1)C(C)C(C)C2 (configuration not stated)	-23.9% [at 50 µM] (inactive)		
CCNC(=O)OC1CCN(c2nncc3cc(OC)c(OC)cc23)CC1	-1.92% [at 50 µM] (inactive)		
CC(=O)OC1CC2(C)C(CCC(C)C23Cc2c(O)cc4c(c2O3)CNC4=O)C(C)(C)C1O (configuration not stated)	-19.7% (inactive)		
CC1=C(CCC(C)O[C@@H]2O[C@H](CO)[C@@H](O)[C@H](O)[C@H]2O)C(C)(C)CC(O)C1 (some centres not stated)	1.32% (inactive)		
C=C1C(OC(C)=O)C(=O)C2C(C)(C)C(O)CCC2(C)C1CC(OC(C)=O)/C(C)=C/COC(C)=O (configuration not stated)	-14.9% (inactive)		
C=C1[C@H]2CCC3[C@]4(C)CCC[C@@](C)(C(=O)O)C4CC[C@]3(C2)[C@H]1OC(C)=O (some centres not stated)	-13.2% (inactive)		
N#Cc1cc(-c2n[nH]c(-c3ccncc3)n2)ccn1			inactive
COC1CC(O[C@H]2CC[C@@]3(C)C(=CC[C@]4(O)C3[C@H](O)[C@@H](O)[C@]3(C)[C@@H]([C@H](C)O)CC[C@@]34O)C2)OC(C)C1OC1CC(OC)C(OC2CC(OC)C(OC3OC(C)C(OC4OC(CO)C(O)C(O)C4O)C(OC)C3O)C(C)O2)C(C)O1 (some centres not stated)	3.98% [at 15.3 µM] (inactive)		
CC1=C2CC(C)(C)CC2C(O)C2=C(C1)C(=O)OC2O (configuration not stated)	0.916% [at 50 µM] (inactive)		
C[C@@H]1[C@H]2[C@H](O[C@@H]3O[C@H](CO)[C@@H](O)[C@H](O)[C@H]3O)OC=C(C(=O)O)[C@H]2C[C@@H]1OC(=O)/C=C/c1ccc(O)cc1		inactive	
